{"source": "ChEMBL document CHEMBL2218924", "about": "“A broad activity screen in support of a chemogenomic map for kinase signalling research and drug discovery” (Biochem J, 2013)", "data": [{"biological_target": "Protein kinase C beta type (Homo sapiens) (UniProt P05771)", "sequence (P05771 2-671 limits assumed)": "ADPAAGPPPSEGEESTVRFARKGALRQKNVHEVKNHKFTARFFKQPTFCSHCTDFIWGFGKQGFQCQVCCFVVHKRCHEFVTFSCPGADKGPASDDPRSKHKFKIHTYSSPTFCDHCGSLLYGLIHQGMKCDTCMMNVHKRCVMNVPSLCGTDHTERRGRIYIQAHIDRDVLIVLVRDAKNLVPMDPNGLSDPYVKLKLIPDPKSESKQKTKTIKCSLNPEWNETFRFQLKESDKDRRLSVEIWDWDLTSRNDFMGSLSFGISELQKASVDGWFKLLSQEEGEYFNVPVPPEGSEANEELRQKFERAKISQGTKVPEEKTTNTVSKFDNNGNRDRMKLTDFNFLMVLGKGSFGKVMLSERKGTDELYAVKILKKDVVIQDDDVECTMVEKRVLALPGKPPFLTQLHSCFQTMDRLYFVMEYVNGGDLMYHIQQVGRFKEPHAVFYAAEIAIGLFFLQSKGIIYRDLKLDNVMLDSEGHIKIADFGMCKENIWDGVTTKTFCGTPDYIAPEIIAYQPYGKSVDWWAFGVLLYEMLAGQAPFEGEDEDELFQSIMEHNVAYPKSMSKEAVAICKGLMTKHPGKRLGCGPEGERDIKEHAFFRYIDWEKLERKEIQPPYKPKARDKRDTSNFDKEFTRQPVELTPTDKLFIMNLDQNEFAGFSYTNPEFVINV", "settings": "at 10 µM", "units": {"residual activity": "%"}, "values": [{"smiles": "COc1ccc2c(c1)c(C1=C(c3c[nH]c4ccccc34)C(=O)NC1=O)cn2CCCN(C)C", "residual activity": 3}, {"smiles": "O=C(O)/C=C/c1cc(Br)c(Br)c(Br)c1Br", "residual activity": 101}, {"smiles": "COc1cc2ncnc(Nc3cccc(Cl)c3)c2cc1OC", "residual activity": 108}, {"smiles": "COc1cc2nccc(Oc3ccc(NC(=S)NC(=O)c4ccccc4C)cc3)c2cc1OC", "residual activity": 101}, {"smiles": "O=C(CCCc1ccc(-c2ccccc2F)cc1)Nc1ccc(O)cc1", "residual activity": 101}, {"smiles": "O=C1NC(=O)C(c2c[nH]c3ccccc23)=C1c1c[nH]c2ccccc12", "residual activity": 27}, {"smiles": "Nc1ncnc2[nH]nc(Nc3ccc(F)cc3)c12", "residual activity": 99}, {"smiles": "CCCCc1c(-c2ccc(OC)cc2)[nH]c2nccnc12", "residual activity": 102}, {"smiles": "Cn1sc(=O)n(Cc2ccccc2)c1=O", "residual activity": 43}, {"smiles": "COc1cc2c(cc1OC)-c1n[nH]c(Nc3cccc(F)c3)c1C2", "residual activity": 105}, {"smiles": "CC(C)(C)n1nc(Cc2cccc3ccccc23)c2c(N)ncnc21", "residual activity": 105}, {"smiles": "Nc1ncnc2c1c(-c1ccc(Oc3ccccc3)cc1)cn2C1CCCC1", "residual activity": 91}, {"smiles": "NC(=O)Nc1sc(-c2ccc(F)cc2)cc1C(N)=O", "residual activity": 89}, {"smiles": "O=C1Nc2ccc(Cl)cc2/C1=C/c1cc(Cl)c(O)c(Cl)c1", "residual activity": 90}]}, {"biological_target": "Protein kinase C gamma type (Homo sapiens) (UniProt P05129)", "settings": "at 1 µM", "units": {"residual activity": "%"}, "values": [{"smiles": "COc1ccc2c(c1)c(C1=C(c3c[nH]c4ccccc34)C(=O)NC1=O)cn2CCCN(C)C", "residual activity": 3}, {"smiles": "c1ccc(-c2cnc(Nc3ccc(OCCN4CCCC4)cc3)s2)cc1", "residual activity": 123}, {"smiles": "NCCNc1ncc(C(N)=O)c(Nc2cccc(C(F)(F)F)c2)n1", "residual activity": 58}, {"smiles": "O=C(O)/C=C/c1cc(Br)c(Br)c(Br)c1Br", "residual activity": 96}, {"smiles": "CC(C)(C)c1nc2c3ccc(F)cc3c3c(=O)[nH]ccc3c2[nH]1", "residual activity": 40}, {"smiles": "O=C(CCCc1ccc(-c2ccccc2F)cc1)Nc1ccc(O)cc1", "residual activity": 104}, {"smiles": "O=C1NC(=O)C(c2c[nH]c3ccccc23)=C1c1c[nH]c2ccccc12", "residual activity": 36}, {"smiles": "N#C/C(=C\\c1ccc(O)c(O)c1)C(=O)NCc1ccccc1", "residual activity": 124}, {"smiles": "Cn1c2ccccc2c2c3c(c4c5ccccc5n(CCC#N)c4c21)CNC3=O", "residual activity": 9}, {"smiles": "Cn1sc(=O)n(Cc2ccccc2)c1=O", "residual activity": 59}, {"smiles": "COc1cc2c(cc1OC)-c1n[nH]c(Nc3cccc(F)c3)c1C2", "residual activity": 104}, {"smiles": "CC(C)(C)n1nc(Cc2cccc3ccccc23)c2c(N)ncnc21", "residual activity": 106}, {"smiles": "Nc1ncnc2c1c(-c1ccc(Oc3ccccc3)cc1)cn2C1CCCC1", "residual activity": 111}, {"smiles": "O=C1NC(=O)c2c1c1c3ccccc3[nH]c1n1cncc21", "residual activity": 71}]}, {"biological_target": "Protein kinase C gamma type (Homo sapiens) (UniProt P05129)", "settings": "at 10 µM", "units": {"residual activity": "%"}, "values": [{"smiles": "COc1ccc2c(c1)c(C1=C(c3c[nH]c4ccccc34)C(=O)NC1=O)cn2CCCN(C)C", "residual activity": 0}, {"smiles": "Nc1ncnc2c1cnn2-c1ccccc1", "residual activity": 98}, {"smiles": "c1ccc(-c2cnc(Nc3ccc(OCCN4CCCC4)cc3)s2)cc1", "residual activity": 111}, {"smiles": "NCCNc1ncc(C(N)=O)c(Nc2cccc(C(F)(F)F)c2)n1", "residual activity": 11}, {"smiles": "CC(C)(C)c1nc2c3ccc(F)cc3c3c(=O)[nH]ccc3c2[nH]1", "residual activity": 46}, {"smiles": "CCN(CC)CCNC(=O)c1c(C)[nH]c(/C=C2\\C(=O)Nc3ccc(Cl)cc32)c1C", "residual activity": 51}, {"smiles": "O=C(CCCc1ccc(-c2ccccc2F)cc1)Nc1ccc(O)cc1", "residual activity": 110}, {"smiles": "O=C1NC(=O)C(c2c[nH]c3ccccc23)=C1c1c[nH]c2ccccc12", "residual activity": 6}, {"smiles": "N#C/C(=C\\c1ccc(O)c(O)c1)C(=O)NCc1ccccc1", "residual activity": 102}, {"smiles": "Cn1c2ccccc2c2c3c(c4c5ccccc5n(CCC#N)c4c21)CNC3=O", "residual activity": 16}, {"smiles": "CCCCc1c(-c2ccc(OC)cc2)[nH]c2nccnc12", "residual activity": 106}, {"smiles": "Cn1sc(=O)n(Cc2ccccc2)c1=O", "residual activity": 3}, {"smiles": "COc1cc2c(cc1OC)-c1n[nH]c(Nc3cccc(F)c3)c1C2", "residual activity": 105}, {"smiles": "O=C(c1cc2cc(O)ccc2[nH]1)c1cc2cc(O)ccc2[nH]1", "residual activity": 56}, {"smiles": "CC(C)(C)n1nc(Cc2cccc3ccccc23)c2c(N)ncnc21", "residual activity": 94}, {"smiles": "Nc1ncnc2c1c(-c1ccc(Oc3ccccc3)cc1)cn2C1CCCC1", "residual activity": 104}, {"smiles": "O=C1NC(=O)c2c1c1c3ccccc3[nH]c1n1cncc21", "residual activity": 56}]}, {"biological_target": "Protein kinase C delta type (Homo sapiens) (UniProt Q05655)", "sequence (Q05655 whole entry, looked up)": "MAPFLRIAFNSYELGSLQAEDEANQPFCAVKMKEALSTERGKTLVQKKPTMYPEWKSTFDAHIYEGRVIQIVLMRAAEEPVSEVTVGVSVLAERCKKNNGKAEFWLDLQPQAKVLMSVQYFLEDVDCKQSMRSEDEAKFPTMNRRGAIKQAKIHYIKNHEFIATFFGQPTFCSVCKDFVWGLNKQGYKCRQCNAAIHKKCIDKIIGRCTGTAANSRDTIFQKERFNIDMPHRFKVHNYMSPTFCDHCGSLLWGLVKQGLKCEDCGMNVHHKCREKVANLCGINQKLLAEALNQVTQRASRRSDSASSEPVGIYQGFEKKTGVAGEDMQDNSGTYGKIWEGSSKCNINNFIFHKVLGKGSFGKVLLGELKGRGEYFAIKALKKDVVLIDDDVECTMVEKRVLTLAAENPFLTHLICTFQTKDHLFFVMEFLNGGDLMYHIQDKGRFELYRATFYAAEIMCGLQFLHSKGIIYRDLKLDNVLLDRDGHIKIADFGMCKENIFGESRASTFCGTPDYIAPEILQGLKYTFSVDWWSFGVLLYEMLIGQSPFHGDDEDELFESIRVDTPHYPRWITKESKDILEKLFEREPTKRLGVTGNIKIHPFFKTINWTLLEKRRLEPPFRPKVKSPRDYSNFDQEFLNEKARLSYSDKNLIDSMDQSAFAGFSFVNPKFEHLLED", "settings": "at 1 µM", "units": {"residual activity": "%"}, "values": [{"smiles": "COc1ccc2c(c1)c(C1=C(c3c[nH]c4ccccc34)C(=O)NC1=O)cn2CCCN(C)C", "residual activity": 3}, {"smiles": "Nc1ncnc2c1cnn2-c1ccccc1", "residual activity": 99}, {"smiles": "NCCNc1ncc(C(N)=O)c(Nc2cccc(C(F)(F)F)c2)n1", "residual activity": 75}, {"smiles": "O=C(O)/C=C/c1cc(Br)c(Br)c(Br)c1Br", "residual activity": 100}, {"smiles": "CC(C)(C)c1nc2c3ccc(F)cc3c3c(=O)[nH]ccc3c2[nH]1", "residual activity": 54}, {"smiles": "COc1cc2ncnc(Nc3cccc(Cl)c3)c2cc1OC", "residual activity": 104}, {"smiles": "COc1cc2nccc(Oc3ccc(NC(=S)NC(=O)c4ccccc4C)cc3)c2cc1OC", "residual activity": 98}, {"smiles": "Oc1cccc(-c2nc(N3CCOCC3)c3oc4ncccc4c3n2)c1", "residual activity": 94}, {"smiles": "O=C1NC(=O)C(c2c[nH]c3ccccc23)=C1c1c[nH]c2ccccc12", "residual activity": 31}, {"smiles": "CCOC(=O)c1c(C)[nH]c(/C=C2\\C(=O)Nc3ccccc32)c1C", "residual activity": 96}, {"smiles": "Nc1ncnc2[nH]nc(Nc3ccc(F)cc3)c12", "residual activity": 104}, {"smiles": "Cn1sc(=O)n(Cc2ccccc2)c1=O", "residual activity": 87}, {"smiles": "COc1cc2c(cc1OC)-c1n[nH]c(Nc3cccc(F)c3)c1C2", "residual activity": 102}, {"smiles": "O=C(c1cc2cc(O)ccc2[nH]1)c1cc2cc(O)ccc2[nH]1", "residual activity": 100}, {"smiles": "CC(C)(C)n1nc(Cc2cccc3ccccc23)c2c(N)ncnc21", "residual activity": 101}, {"smiles": "Nc1ncnc2c1c(-c1ccc(Oc3ccccc3)cc1)cn2C1CCCC1", "residual activity": 94}, {"smiles": "O=C1NC(=O)c2c1c1c3ccccc3[nH]c1n1cncc21", "residual activity": 79}, {"smiles": "NC(=O)Nc1sc(-c2ccc(F)cc2)cc1C(N)=O", "residual activity": 78}, {"smiles": "O=C1Nc2ccc(Cl)cc2/C1=C/c1cc(Cl)c(O)c(Cl)c1", "residual activity": 100}, {"smiles": "CCCC(=O)Oc1ccc2[nH]c(C(=O)c3cc4ccccc4[nH]3)cc2c1", "residual activity": 101}]}]}
